# This is part of a sample that, as a whole, favours compounds with a hit. Of some 79,000 tested, about 15% had one in any assay. A number with no mark means an inactive call. Active and inactive are the calls of the source. Cut-off read from the data, not from the text of the source: active = growth inhibition above about 70%; inactive = the rest.
# Tests used:
# [1] = NCI Yeast Anticancer Drug Screen. Data for the rad50 strain (AID 155);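 note: 0% = growth of vehicle-only cultures of the same strain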; details: S. cerevisiae rad50 strain growth inhibition; at 50.0 µM; active compounds read high
# Outline: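 Yeast carrying a defined DNA repair defect were exposed to test compounds, and growth was compared with vehicle-treated controls to give percent inhibition.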
# [2] = NCI Yeast Anticancer Drug Screen. Data for the mec2-1 strain (AID 157); details: S. cerevisiae mec2-1 strain, at 50.0 µM, active compounds read high
# Outline: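 Cells of the genetically defined mec2-1 yeast strain are incubated with test compound. Inhibition of growth is calculated against vehicle-treated controls.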
# [3] = NCI Yeast Anticancer Drug Screen. Data for the sgs1 mgt1 strain (AID 161);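 note: 0% = growth of cultures given vehicle only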; details: S. cerevisiae sgs1 mgt1 strain, at 50.0 µM, active compounds read high
# Outline: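 Mutant yeast exposed to compound; growth scored against vehicle-only wells.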
# [4] = NCI Yeast Anticancer Drug Screen. Data for the cln2 rad14 strain (AID 165);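 note: 0% = growth equal to vehicle treated cultures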; details: S. cerevisiae cln2 rad14 strain, at 50.0 µM, active compounds read high
# Outline: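 The screen exposed genetically defined yeast (cln2 rad14) to test compounds and scored growth inhibition relative to vehicle-treated controls.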
# [5] = NCI Yeast Anticancer Drug Screen. Data for the bub3 strain (AID 167); details: S. cerevisiae bub3 mutant strain, at 50.0 µM, active compounds read high
# Outline: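 Compounds were applied to a genetically altered yeast strain carrying a cell-cycle control defect. Growth inhibition was scored against vehicle-treated controls.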
# [6] = NCI Yeast Anticancer Drug Screen. Data for the mlh1 rad18 strain (AID 175); details: S. cerevisiae mlh1 rad18 strain growth inhibition; at 50.0 µM; active compounds read high
# Outline: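 Compound-treated yeast growth, normalised to vehicle controls. Strain bears defined DNA repair mutations.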
SMILES,growth inhibition [1],growth inhibition [2],growth inhibition [3] [%],growth inhibition [4],growth inhibition [5],growth inhibition [6]
O=[N+]([O-])c1c(Cl)ncnc1Cl,-52.5%,-47.8%,-56.8,-13.4%,-48.1%,-16.2%
Cn1c(=O)c2nc3c(=O)n(C)c(=O)n(C)c3nc2n(C)c1=O,-8%,-11.2%,-17.2,-6.9%,-13.7%,-2.25%
O=c1cc(Cl)nc2ccccn12,18.6%,-1.1%,-11,-52.3%,-3.85%,4.5%
C/C(O)=C(/C=N/C(=S)Nc1ccccc1)C(=O)Nc1ccccc1C,25.9%,5.6%,40.3,-4.5%,27.7%,24.9%
NNc1ncnc2nc[nH]c12,-20.4%,-9.65%,-14.3,-44.7%,-15.9%,-19.4%
N#C/C(=C\NC(=S)N=Nc1c(O)[nH]c2ccccc12)c1nc2ccccc2s1,10.1%,2.3%,29.1,-10.1%,17.9%,14.5%
ClCC(Cl)[C@@H]1CC2C=CC1C2 (some centres undefined),2.85%,-3.65%,10.3,15.6%,11.2%,-6.1%
CC(=O)c1ccc(C)cc1,-1.75%,6.1%,-28.8,-2.8%,-36%,-11.6%
CCCCCCCCCc1ccc(OC(C)=O)cc1,99.3% (active),97.2% (active),42.2,98% (active),94.2% (active),98.4% (active)
NS(=O)(=O)c1cc(=O)[nH]c(=O)[nH]1,-12.2%,-10.8%,-0.5,-4%,-1.95%,3.4%
COc1cc(C(=O)N2CCN(c3ccccc3)CC2)c2ccccc2n1,-3.8%,3.8%,10.7,18.5%,9.2%,3.1%
Nc1ncc([N+](=O)[O-])cn1,1.9%,-4.7%,-29,-13.8%,5.6%,-9.45%
CC1(c2ccccc2)CO1 (centres undefined),-2.8%,-21.4%,-7.85,-11.1%,-14.9%,4.3%
S=c1nc(-c2ccccn2)c(-c2ccccn2)n[nH]1,-11%,-9.05%,-1.2,11%,-21.8%,-53.7%
CCCCCC#CC(=O)O,-3.05%,-3.95%,-8.05,17.9%,-7.3%,19.4%
O=c1[nH]c(=O)c2cc(Cl)cc(Cl)c2[nH]1,-2.05%,-15.3%,-1.4,14%,9.25%,7.3%
CCCCCCCCCCCCCCCCOc1ccccc1NC(=O)CC(C)=O,-8.7%,-18.9%,-9.1,-5.85%,-5.3%,-3.95%

SMILES,growth inhibition [1],growth inhibition [2],growth inhibition [3] [%],growth inhibition [4],growth inhibition [5],growth inhibition [6]
COC1OC(CO)C(OC)C(O)C1O (centres undefined),-5.6%,0.2%,0.2,-6.7%,-0.65%,-2.2%
FC(F)(F)c1cc(NC2=NCCN=C(Nc3cc(C(F)(F)F)cc(C(F)(F)F)c3)SS2)cc(C(F)(F)F)c1,-14.1%,-29.7%,-10.8,-2%,-22%,-15.6%
COC1OC(C(COC(C)=O)OC(C)=O)C(OC(C)=O)C(OC(C)=O)C1OC(C)=O (centres undefined),13.8%,1.75%,4.35,-46.5%,52.2%,-14.8%
Nc1cccc2cccc(O)c12,40.1%,18.7%,-17.5,-10.8%,41.4%,43.5%
O=C(O)CC1=CCCCC1,23.4%,-21.6%,0.9,10.2%,-4.65%,6.9%
c1ccc(Nc2ccccn2)nc1,-10.2%,-13.8%,-21,-87.8%,3.8%,-24.6%
CCCC(=O)c1cccs1,3.25%,9.85%,10.8,-11.3%,-4.1%,11.9%
CCCOCc1cn[nH]n1,-9.7%,5.25%,8.3,-8.85%,-8.95%,-2.35%
O=C1C=CC(=O)C2=C1CCCC2,17.1%,10.9%,10.3,-9.75%,-20.2%,26.9%
CN(C)c1ccc(/C=C/C(=O)c2ccc(NC(N)=O)cc2)cc1,-8.35%,1.9%,-4.5,-51.6%,-18%,-8%
CC(CC(CCC(=O)O)(c1ccccc1)c1ccccc1)N(C)C (centres undefined),19.6%,-4.7%,9.45,-0.1%,7.95%,13.4%
COc1cccc2c1Cc1ccccc1-2,50.3%,-3.6%,13.3,12.8%,43.1%,24.4%
Oc1ccc2ccccc2c1CN1CCOCC1,26.9%,5.4%,32.9,27.9%,15.1%,19%
Cc1onc(-c2c(F)cccc2Cl)c1-c1ncc(-c2ccc(Br)cc2)o1,-13.4%,-15.9%,-9.75,9.45%,-15.5%,9.7%
CC(=O)NC(CCC(=O)c1ccccc1)C(=O)O (centres undefined),18.1%,-4.95%,17.3,5.05%,0%,16%
CCOC(=O)c1ccc(Nc2sc(C(=O)c3ccc(Br)cc3)c(N)c2C#N)cc1,-9.4%,-23.6%,12.6,20.3%,-3.6%,-2.05%
O=C(NC(=S)N1CC=CCC1)c1ccccc1,13.5%,16.7%,26.4,-1.95%,45.5%,21.3%
